Where a name gives a salt, the structure may show the parent alone.
Each compound was assayed on Vero E6 infected with SARS-CoV-2 (assay: morphology score (similarity to uninfected cells); higher = more like uninfected cells). Settings: 24 h.

Structure (SMILES)	morphology score
Nc1ncnc2nc(-c3ccc(N4CCOCC4)nc3)cc(-c3cccc(Br)c3)c12 (10 µM)	0.0544
COc1cccc2c1C(=O)c1c(O)c3c(c(O)c1C2=O)C[C@@](O)(C(=O)CO)C[C@@H]3O[C@H]1C[C@H](N)[C@H](O[C@@H]2CCCCO2)[C@H](C)O1 [pirarubicin] (10 µM)	-0.0488
CN1C(CCl)Nc2cc(Cl)c(S(N)(=O)=O)cc2S1(=O)=O (centres undefined) [methyclothiazide] (10 µM)	0.0153
O=C(OCCN1CCOCC1)c1cccnc1Nc1cccc(C(F)(F)F)c1 [morniflumate] (10 µM)	0.0767
CCn1cc(C(=O)O)c(=O)c2ccc(-c3ccncc3)cc21 [rosoxacin] (10 µM)	0.148
COc1ccc(CCN(C)CCCC(C#N)(c2cc(OC)c(OC)c(OC)c2)C(C)C)cc1OC (centres undefined) [gallopamil] (10 µM)	0.176
Cc1ccsc1C(=CCCN1CCC[C@@H](C(=O)O)C1)c1sccc1C [tiagabine] (10 µM)	0.0772
Cc1cnc(-c2cc(N3CCN(C(=O)CCS(C)(=O)=O)CC3)ncc2Cl)c(C)c1 (10 µM)	0.241
COc1ccc2c(c1OC)C(=O)O[C@@H]2[C@H]1c2cc3c(cc2CCN1C)OCO3 [hydrastine-(1R,9S)] (10 µM)	-0.0178
CC(C)(CO)[C@@H](O)C(=O)NCCC(=O)O [pantothenic-acid] (10 µM)	0.0324
COc1cccc(-c2ccc(NC(=O)C3=C(C(=O)O)CCC3)c(F)c2)c1 (10 µM)	0.159
O=c1c(O)c(-c2ccc(O)c(O)c2)oc2cc(O)ccc12 [fisetin] (10 µM)	0.115
CC/C(=C(\c1ccc(O)cc1)c1ccc(OCCNC)cc1)c1ccccc1 [Endoxifen HCl] (10 µM)	0.817
COc1ccc2[nH]c([S+]([O-])Cc3ncc(C)c(OC)c3C)nc2c1 (centres undefined) [omeprazole-magnesium] (10 µM)	-0.138
CC(C)Cc1ccc([C@@H](C)C(=O)NCCO)cc1 (racemic) [mabuprofen] (10 µM)	0.127
CN1C(=O)/C(=C2/C(=O)Nc3ccccc32)c2ccccc21 [meisoindigo] (0.833333 µM)	0.0882
CCN(CC)Cc1ccc(C(=O)N(CCc2ccccc2OC)[C@@H]2CCNC2)cc1 (10 µM)	0.0144

Structure (SMILES)	morphology score
COc1ccc(-c2cc(=O)c3c(O)cc(O[C@@H]4O[C@H](CO[C@@H]5O[C@@H](C)[C@H](O)[C@@H](O)[C@H]5O)[C@@H](O)[C@H](O)[C@H]4O)cc3o2)cc1O [diosmin] (10 µM)	-0.119
O=C(NC1CCC1)c1ccc(C#Cc2cccc(F)c2)nc1 (10 µM)	0.0178
O=C(Cc1ccc(Cl)c(Cl)c1)N1CCCC[C@@H]1CN1CCCC1 (10 µM)	0.168
N#Cc1ccc(N(Cc2ccc(Br)cc2)n2cnnc2)cc1 (10 µM)	0.208
O=C(O)COc1cccc(-c2ocnc2-c2nc(-c3ccccc3)c(-c3ccccc3)o2)c1 (10 µM)	0.194
O=C(O)[C@H]1CCCN(CCC=C(c2ccccc2)c2ccccc2)C1 (racemic) (10 µM)	0.0757
COc1ccc2[nH]c(-c3ccccc3)c(CCNC(C)=O)c2c1 [2-phenylmelatonin] (10 µM)	0.062
CCC(CC)Nc1nc(C)c(-c2ccc(OC(F)(F)F)cc2OC)nc1OC (10 µM)	0.2
Clc1ccc(Nc2nnc(Cc3ccncc3)c3ccccc23)cc1 [vatalanib] (10 µM)	0.199
NCCCC[C@H](NC(=O)[C@@H](Cc1cc(Br)c(O)c(Br)c1)NC(=O)N1CCC(N2Cc3ccccc3NC2=O)CC1)C(=O)N1CCN(c2ccncc2)CC1 (10 µM)	0.0352
N=C(N)NCc1cccc(I)c1 [iobenguane] (10 µM)	0.132
Cc1cc(C(C#N)c2ccc(Cl)cc2)c(Cl)cc1NC(=O)c1cc(I)cc(I)c1O (centres undefined) [closantel] (10 µM)	0.257
NNc1nncc2ccccc12 [hydralazine] (10 µM)	-0.0789
O=C(O)Cc1cccnc1C(=O)O [homoquinolinic-acid] (10 µM)	0.0575
OCc1c[nH]c2ccccc12 [indole-3-carbinol] (10 µM)	0.0621
COc1nccc(-c2c(-c3ccc(F)cc3)ncn2C2CCNCC2)n1 (10 µM)	-0.0202
C=CC(=O)N1CCC(Oc2cc3c(Nc4ccc(Cl)c(Cl)c4F)ncnc3cc2OC)CC1 [poziotinib] (10 µM)	-0.0962

From the supplement of paper PMC13380429
